{"source": "the supplement of paper PMC12632987"}
{"molecular_target": "T1, USP38, Q8NB14", "T1 chain": "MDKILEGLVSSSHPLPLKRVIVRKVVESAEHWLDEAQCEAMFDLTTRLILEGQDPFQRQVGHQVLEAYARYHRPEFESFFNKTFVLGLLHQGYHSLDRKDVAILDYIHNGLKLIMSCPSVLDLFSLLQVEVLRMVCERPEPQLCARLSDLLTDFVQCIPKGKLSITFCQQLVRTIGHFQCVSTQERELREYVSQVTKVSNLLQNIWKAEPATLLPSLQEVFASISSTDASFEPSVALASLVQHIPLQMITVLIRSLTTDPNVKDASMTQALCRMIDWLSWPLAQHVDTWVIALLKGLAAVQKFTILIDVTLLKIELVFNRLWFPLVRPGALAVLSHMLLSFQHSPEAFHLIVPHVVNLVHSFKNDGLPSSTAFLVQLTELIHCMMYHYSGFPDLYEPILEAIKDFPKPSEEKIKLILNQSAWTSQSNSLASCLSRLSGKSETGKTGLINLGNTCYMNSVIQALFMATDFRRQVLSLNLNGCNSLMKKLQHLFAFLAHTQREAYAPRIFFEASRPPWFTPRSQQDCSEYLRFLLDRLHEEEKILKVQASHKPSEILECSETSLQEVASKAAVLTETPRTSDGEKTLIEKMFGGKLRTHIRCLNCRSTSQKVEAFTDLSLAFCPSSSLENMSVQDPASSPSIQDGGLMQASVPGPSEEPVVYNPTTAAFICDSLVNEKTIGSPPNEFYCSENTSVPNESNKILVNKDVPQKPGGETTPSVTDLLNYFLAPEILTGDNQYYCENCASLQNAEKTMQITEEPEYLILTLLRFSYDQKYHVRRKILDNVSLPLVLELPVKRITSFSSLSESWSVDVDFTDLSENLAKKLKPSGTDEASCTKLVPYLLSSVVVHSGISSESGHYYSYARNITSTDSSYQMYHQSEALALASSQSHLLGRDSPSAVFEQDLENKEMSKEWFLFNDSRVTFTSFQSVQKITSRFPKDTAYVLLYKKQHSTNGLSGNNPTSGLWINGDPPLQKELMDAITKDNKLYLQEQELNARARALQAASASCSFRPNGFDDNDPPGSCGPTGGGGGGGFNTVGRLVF", "assay": "median log2 fold change of GCK-ALFA target abundance (FLAG IP / Myc IP barcode read proportion) (log2 ratio); each designed protein is fused to an ALFA-tag nanobody in HEK293 cells to bring the named protein to FLAG-tagged glucokinase (GCK); Myc marks an untargeted standard; higher = target protein stabilised (more abundant)", "conditions": "target protein: 3xFLAG-MCP-GCK-ALFA reporter; HEK293 landing pad (RPLP)", "outline": "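Sequencing of reverse-transcribed, amplified circular RNA barcodes from anti-FLAG and anti-Myc immunoprecipitates provided the readout for an ALFA-nanobody-fused binder library recombined into HEK293 landing-pad cells. Those cells were induced with 2 μg mL^−1 doxycycline, transfected with a plasmid expressing a FLAG-tagged target and a Myc-tagged standard, and lysed after 48 h. Target abundance is the per-binder median log2 ratio of FLAG to Myc barcode read proportions. Only barcodes at a proportion of ≥10^−7 in both replicates and binders with ≥3 barcodes per replicate were kept, with a 10^−6 pseudocount added before the two replicates were pooled.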"}
{"binder": "usp_38_diff_out_13_93_69 (protein) EREERAEEIVERVERLGEELLKELEAAAADPSTTIEELLDLYSELVRRLVTATQAALAEARELGDEETVERILEISNETLLRLSELTTEALTAKAEAEAA", "median log2 fold change": -0.38}
{"binder": "usp_38_diff_out_13_43_64 (protein) LREKAEKALAEADAALGRAYAVSRELRDKMREVNPEDAKKLLKARKKLDEVGNALADARAALETAMILGEGVEEAIPKVQAAVAKLKAAIEEAEKLLKEV", "median log2 fold change": -0.253}
{"binder": "usp_38_diff_out_13_133_55 (protein) AAAEAARAEAEALLAETEKRVEELLKKAKEALKAGDVETAEKYVGEAAGTLLEARDRLSDLTADDPELRREVLKRLKELEEKLNELIDEVEKALREEFLK", "median log2 fold change": 0.299}
{"binder": "usp_38_diff_out_13_133_58 (protein) SAAEERRKKALERLEEAEKKVEELLKKAEEALKEGKIEEASKYVGEAAGIIVKTRSDLMALTKDDPELRKEILKRLKELEKKLNELIDKVVEAEKKKFLA", "median log2 fold change": 0.217}
{"binder": "usp_38_diff_out_13_133_60 (protein) SAAEERRAEARRRLEEAEERVKALLKEAKAALKAGKIDEARKKVGEAAGVIVDTRSDLMALTRDDPELRREILKRLKELEKELDKLIDEVVKAEEEAFLA", "median log2 fold change": -0.0799}
{"binder": "usp_38_diff_out_13_43_65 (protein) LREEAEKALAEADKALGEAYKLSQEIRDKIRESDPETAKKLVKLRKELDDAGNALADARVALELALHSGEGVEEAIAATRAAIAALKKKIAEAKKELAAL", "median log2 fold change": 0.148}
{"binder": "usp_38_diff_out_13_43_66 (protein) LEEEAEKVLKELDETLGEIYNLSLELRDKIRESDPETAKKLVEIKKRLDEVGNELADARRDLEIALISGEGLEEAIKKGKEKIEKAKKTIKEAKEELEKL", "median log2 fold change": 0.341}
{"binder": "usp_38_diff_out_13_133_61 (protein) SAMEERRKEAREELEKAKKEIEELLKKAEEALKEGDIETAEKYVGEAAGLILDTRSDLMERTKDDPELRKEILKELKELEKKLNELIDKVVKAREEEFLK", "median log2 fold change": 0.145}
{"binder": "usp_38_diff_out_13_133_53 (protein) AAAEARRARALALLEEAEARVEKLIKEAEKALKEGKIDEARKYVAEAAGTLLRTRDELFDLTADDPELRREVLRRLKELTKRLDKVIDKVEKAERERFLA", "median log2 fold change": 0.000412}
{"binder": "usp_38_diff_out_13_133_56 (protein) SMAEKKREEAKKLLEETKKKVEKLLEEAEKALKEGDVEKAWEKVGEAAGTLLKARDELTDLTEDDPELRKEVLKELKKLEEKLNKLIDKVEKALREEFLK", "median log2 fold change": -0.0894}
{"binder": "usp_38_diff_out_13_133_62 (protein) SAAEERRKEALKELEETEKKIEELLKKAKEALKEGKIEEAEKYVGEAAGLILKARSDLMAKTKDDPELRKEILKRLKELEKKLNELIDEVNEALKKKFLE", "median log2 fold change": 0.147}
{"binder": "usp_38_diff_out_13_133_59 (protein) SAAEERRREAERRLAEAERRIRELLEKAKKALEEGDIDEAERYVGEAAGIILRTRSDLMALTRDDPELRRRILRRLKELEEELNELIDEVVEAEKKRFLA", "median log2 fold change": 0.136}
{"binder": "usp_38_diff_out_13_93_67 (protein) DKEEEAKKLLEELKKFAEEKLKELEKLAKDPSVTIEELLEKYSELVSELITKHNEVKKKLDELGDEKTKKEATKITNEALLRMSEITTEALTRKQEEAEA", "median log2 fold change": 0.158}
{"binder": "usp_38_diff_out_13_133_63 (protein) SAAEERRAAARARLDAAVAEVERLLEEARRALEEGDVERAERYVGEAAGVLVRTRSELMALTRDDPELRREILRRLKELERRLEELIDEVEAARREAFLA", "median log2 fold change": 0.0626}
{"binder": "usp_38_diff_out_13_133_54 (protein) AAAEARREEARRLLEEAEKEIEKLLKEAEKALEEGNIDKAYEYVAKAAGLLLETRDRLFDLTRDDPELRREVLKRLKELEKKLNELIDKVEAAERERFLA", "median log2 fold change": -0.102}
{"binder": "usp_38_diff_out_13_133_57 (protein) SAAEERRAEARARLAETEAEVEKLLKEAKAALKAGDIDEAEKKVGEAAGLILEARSDLFALTRDDPELRREIRRRLKELEKELDKLIDEVVEARKKEFLA", "median log2 fold change": 0.0932}
